Compounds with a hit are over-represented: about 32% of the library has one in this group of screens.
CYP2C9 inhib: blockers of cytochrome P450 2C9 activity – biochemical, luminescence, ADME assay, primary screen; P11712; CYP2C9 Supersomes, luciferin-H conversion; inhibition, % at 5 µM; 96,000 tested, 20% active; AID 777, 2007;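 active = blocking of liver enzyme CYP2C9 beyond about 50% at 5 µM, limit read from the data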
Target sequence (P11712 whole entry, looked up): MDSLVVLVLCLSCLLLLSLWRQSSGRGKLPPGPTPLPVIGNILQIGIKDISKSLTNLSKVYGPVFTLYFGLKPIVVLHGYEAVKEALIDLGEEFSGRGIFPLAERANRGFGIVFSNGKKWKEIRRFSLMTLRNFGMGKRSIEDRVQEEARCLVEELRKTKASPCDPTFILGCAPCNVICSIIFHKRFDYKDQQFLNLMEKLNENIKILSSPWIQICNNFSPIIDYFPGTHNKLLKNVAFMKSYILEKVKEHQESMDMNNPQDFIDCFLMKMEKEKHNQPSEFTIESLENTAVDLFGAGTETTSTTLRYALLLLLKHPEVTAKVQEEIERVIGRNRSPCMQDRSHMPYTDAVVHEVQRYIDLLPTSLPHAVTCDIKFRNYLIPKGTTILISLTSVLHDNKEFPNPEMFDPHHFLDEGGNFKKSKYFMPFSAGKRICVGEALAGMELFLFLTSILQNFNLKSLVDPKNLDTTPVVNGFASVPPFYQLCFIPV
PostGolgi ctrl: growth inhibition of yeast control strain, primary screen, counter-screen for post-Golgi transport modulator project | efflux-deficient yeast background strain, growth absorbance A615, 16 h | inhibition, % at 10 µM | 98,000 tested, 5% active | AID 738, 2007
CYP2C9 act: human CYP2C9 activators, primary screen, biochemical, luminescence; Cytochrome P450 2C9 (Homo sapiens), P11712; recombinant CYP2C9, luciferin-H conversion; active compounds read high; factor 1 = untreated enzyme, 0 = blocked; activation factor at 5 µM; 96,000 tested, 1.4% active; AID 1024, 2008;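 active = activation factor of 2 or more for CYP2C9 at a 5 µM dose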;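 also: 0 = sulfaphenazole-blocked wells and 1 = vehicle-only wells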
PostGolgi yeast: phenotypic screen on post-Golgi transport, primary screen | inhibition, % at 10 µM | post-Golgi transport phenotypic cell assay | 98,000 tested, 0.9% active;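 also: yeast cells grown in 1536-well plates; yeast grown about 18 h at 30C before absorbance read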
CYP2C19 inhib: blockers of cytochrome P450 2C19 activity – biochemical, luminescence, ADME assay, primary screen. CYP2C19 Supersomes, luciferin-H EGE luminescence, 30 min. inhibition, % at 5 µM. 96,000 tested, 21% active. AID 778, 2007;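 active = CYP2C19 inhibition above a set limit at 5 µM in the primary screen, cut at about 50% in these data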;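 also: plate controls were negative control wells for no effect and 2.5 mM tranylcypromine positive control for full effect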
CYP2C19 activ: human CYP2C19 activators, primary screen, biochemical, luminescence. 96,000 tested, under 10 active. recombinant CYP2C19, luciferin-H EGE luminescence; active compounds read high; 0 = fully inhibited enzyme, 1 = untreated enzyme. activation factor at 5 µM;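 active = activation factor of at least 2 at 5 µM in the primary screen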;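 also: 0 = wells with 2.5 mM tranylcypromine and 1 = vehicle-only wells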
* = called active by the depositor; . = no result given. Rule as the data show it, unless noted: active = inhibition above about 30%; inactive = the rest.

SMILES	CYP2C9 inhib	PostGolgi ctrl	CYP2C9 act	PostGolgi yeast	CYP2C19 inhib	CYP2C19 activ
COCCn1c(SCC(=O)Nc2sccc2C(N)=O)nc2cc(Cl)ccc2c1=O	60*	9	0.4	-1	45	0.5
O=C(O)CC1Sc2nc3ccccc3n2C1=O (configuration not stated)	-5	-1	1	1	0	1
OCCN(Cc1ccccc1)Cc1ccccc1F	19	3	0.8	-1	77*	0.2
O=C(Nc1nnc(SCC(=O)N2CCOCC2)s1)c1ccccc1Cl	1	13	1	7	4	1
COc1ccc(C2C3=C(N=C4SCC(=O)N42)c2ccccc2CC3)cc1OC (configuration not stated)	54*	24	0.5	11	39	0.6
CCc1ccc2c(CC(=O)Nc3nnc(C4CC4)s3)coc2c1	46	-2	0.5	9	17	0.8
COc1ccc(Oc2ccc3c(C(F)(F)F)cc(C(F)(F)F)nc3n2)cc1	0	4	1	-3	-2	1
O=C(Cn1c(=O)oc2ccccc21)NC(=O)NCc1ccco1	29	14	0.7	-3	65*	0.3
CCCOc1ccc(N2C(=O)CC(N3CCCC(C(=O)N4CCCC4)C3)C2=O)cc1 (configuration not stated)	7	-1	0.9	-6	-3	1
COc1ccc(-c2nnc(SCc3nnc(-c4ccccc4)o3)n2-c2ccccc2)cc1	-2	17	1	-17	-8	1.1
CSc1nc2ccc(S(=O)(=O)Nc3c(C)n(C)n(-c4ccccc4)c3=O)cc2s1	32	4	0.7	-10	22	0.8
Cn1cc(/C=N/n2cnc3scc(-c4ccccc4)c3c2=O)c2ccccc21	42	19	0.6	-5	12	0.9
COc1cccc(C2NC(=O)NC(C)=C2C(=O)Nc2ccccc2C)c1 (configuration not stated)	-19	9	1.2	0	-13	1.1
CCOC(=O)NCc1ccc(Cl)c(Cl)c1	-1	36*	1	4	46	0.5
COC(=O)c1cc2sc(Cl)cc2n1Cc1nc(-c2cccc(C)c2)oc1C	12	13	0.9	-6	-9	1.1
Cn1c(=O)c2[nH]c(CN(Cc3ccccc3)Cc3ccccc3)nc2n(C)c1=O	81*	-2	0.2	0	6	0.9
COc1ccc(NC(=O)CSc2nnc(-c3ccco3)n2C)cc1	93*	-1	0.1	-7	92*	0.1
COC(=O)Nc1sc2c(c1C(=O)NC1CC1)CCCCCC2	21	8	0.8	8	32	0.7
COc1cccc(CC(=O)NCC2COc3ccccc3O2)c1OC (configuration not stated)	28	3	0.7	0	64*	0.4
Cc1ccc(S(=O)(=O)N2CCCCC2C(=O)N2CCN(c3ccccc3F)CC2)cc1 (configuration not stated)	-121	-3	2.2*	7	35	0.6
COc1ccc(-c2nnc(SCc3nnc(-c4ccc(Cl)cc4)o3)n2-c2ccccc2)cc1	54*	20	0.5	-2	36	0.6
CC1(C)Cc2c(C#N)c(SCC(=O)c3ccccc3)nc(N3CCOCC3)c2CS1	98*	11	0	1	81*	0.2
CN(C)c1ccc(NC(=O)Cn2cc3c(n2)CCCC3)cc1	-11	-1	1.1	-2	92*	0.1
CSc1nc(N(C)NC(=O)c2ccccc2)c2ccccc2n1	65*	6	0.3	-1	88*	0.1
COc1ccc(-c2ccc(/C=C3\C(=O)N(c4ccccc4)N=C3c3ccccc3)o2)c([N+](=O)[O-])c1	71*	12	0.3	-5	56*	0.4
SMILES	CYP2C9 inhib	PostGolgi ctrl	CYP2C9 act	PostGolgi yeast	CYP2C19 inhib	CYP2C19 activ
COC(=O)c1ccccc1NC(=O)CN1CCOCC1	7	-1	0.9	2	14	0.9
CCOC(=O)c1sc2nc(CC(=O)OC)nc(NCCN(CC)CC)c2c1C	0	4	1	-11	-9	1.1
OCn1ncn(-c2ccccc2)c1=S	8	-10	0.9	-4	11	0.9
Cc1nnc(NC(=O)CSc2cn(Cc3ccccc3)c3ccccc23)s1	-9	10	1.1	-7	-1	1
CON/C=C(\C=Nc1ccc(F)cc1)c1ncc(C(F)(F)F)cc1Cl	21	21	0.8	-5	-15	1.1
CC(=O)c1cccc(NC(=O)Cc2cccs2)c1	22	-7	0.8	-3	30	0.7
COC(=O)C1=C(C)NC(=O)CC1c1cc(Br)ccc1F (configuration not stated)	32	10	0.7	-4	27	0.7
Cc1ccnc(NC(=O)COC(=O)C2COc3ccccc3O2)n1 (configuration not stated)	5	4	0.9	1	3	1
Brc1ccc(-c2cn3c(n2)CCc2ccc4cccnc4c2-3)cc1	4	59*	1	52*	5	0.9
C=CCn1c(N)c(C(=O)OCC)sc1=S	41	20	0.6	-3	10	0.9
O=C(Nc1ccc2c(c1)OCO2)c1ccc(Br)o1	60*	24	0.4	0	85*	0.1
Cc1cccc(C)c1OCc1nnc(SCC(=O)Nc2nccs2)n1-c1ccccc1	-3	15	1	-2	-14	1.1
C=CCn1c(SC2CCOC2=O)nc2scc(C3CC3)c2c1=O (configuration not stated)	77*	6	0.2	14	83*	0.2
CCCOc1ccc(N2CC(C(=O)Nc3ccccc3C(=O)NCc3ccco3)CC2=O)cc1 (configuration not stated)	62*	5	0.4	-4	15	0.8
CCOC(=O)CSc1nc2cc(OC)ccc2cc1C#N	89*	11	0.1	-2	46	0.5
CN(C)c1nc(-c2ccccc2)nc(-c2ccc(Cl)cc2)c1C#N	7	12	0.9	-3	0	1
C#CCOc1c(Br)cc(/C=N/O)cc1OCC	72*	-4	0.3	-1	47	0.5
O=S(=O)(NC1CCCC1)c1ccc(S(=O)(=O)NC2CCCC2)cc1	86*	9	0.1	1	98*	0
CCNC(=O)CCCOc1ccc(Cl)cc1Cl	38	36*	0.6	-2	83*	0.2
COC1CCCCC1Nc1cc(C)cc(C)c1 (configuration not stated)	4	-1	1	10	11	0.9
O=C(CCl)N(c1ccc(Cl)cc1)c1c[nH]c2ccccc12	82*	44*	0.2	26	90*	0.1
COC(=O)c1ccc(NC(=O)CSc2nnc(COc3ccccc3)n2C)cc1	17	13	0.8	8	15	0.8
COc1ccccc1NS(=O)(=O)c1cc(C(=O)NCCN2CCOCC2)ccc1Cl	-11	8	1.1	8	-7	1.1
